Screening results deposited in PubChem by National Center for Advancing Translational Sciences (NCATS).
Only some compounds are listed: those with a hit (about 2.5% of all), similar ones and a draw of the others.
Pol beta inh – DNA polymerase beta (human) inhibition. Potency, µM (doses to about 114 µM), for the others: at the top dose activity change, negative = inhibition, usual class: inhibitors. 340,000 tested, 1.3% active. AID 485314. Pol beta primer extension/strand displacement, fluorescence kinetic; note: % is set by controls: 0 for no effect and ±100 for the full control effect
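Curves were derived by four-parameter Hill fits of normalized qHTS data. The kinetic fluorescent primer-extension read was taken at 0 and 10 min after 50 nM substrate, following a 15 min room-temperature preincubation of 10 nM enzyme with compounds.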
APEX1 inh – inhibitors of human APE1 endonuclease | recombinant APE1, TAMRA/BHQ-2 abasic DNA cleavage fluorescence | P27695 | AID 2517 | Potency, µM (highest dose often 65.8 µM), for the others: at the top dose activity change, negative = inhibition, hits mostly inhibitors | 350,000 tested, 0.35% active;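 note: plate controls were vehicle for no effect and reference inhibitor for full effect; nearly all actives have a fitted effect of over 55% in size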
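Substrate: short duplex with […] THF abasic site, 5'-TAMRA and 3'-BHQ-2, 50 nM final. APE1 at 0.75 nM, preincubated 15 min RT with compound. Fluorescence increase from first to third read measured activity.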
Pol eta inh-1 – DNA polymerase eta (human) inhibition. recombinant Pol eta, fluorescent DNA replication assay. Potency, µM (highest dose often 114 µM), inactives show top-dose activity change, negative = inhibition, most hits filed as inhibitors. 390,000 tested, 1.2% active. AID 588591; note: % is set by controls: 0 for no effect and ±100 for the full control effect
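Pol eta at 10 nM preincubated with compounds 15 min at room temperature; reaction started with fluorescent substrate (50 nM final) and read kinetically at 0 and 10 min.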
L3MBTL1 block – blocks human L3MBTL1. Q9Y468. AlphaScreen L3MBTL1–H3K9me1 peptide binding. AID 485360. 230,000 tested, 0.66% active. Potency, µM (doses to about 57.1 µM), for inactives: top-dose activity, negative = inhibition, most hits filed as inhibitors; note: % is set by controls: 0 for no effect and ±100 for the full control effect; nearly all actives have a fitted effect of over 60% in size
Target sequence (Q9Y468 whole entry, looked up): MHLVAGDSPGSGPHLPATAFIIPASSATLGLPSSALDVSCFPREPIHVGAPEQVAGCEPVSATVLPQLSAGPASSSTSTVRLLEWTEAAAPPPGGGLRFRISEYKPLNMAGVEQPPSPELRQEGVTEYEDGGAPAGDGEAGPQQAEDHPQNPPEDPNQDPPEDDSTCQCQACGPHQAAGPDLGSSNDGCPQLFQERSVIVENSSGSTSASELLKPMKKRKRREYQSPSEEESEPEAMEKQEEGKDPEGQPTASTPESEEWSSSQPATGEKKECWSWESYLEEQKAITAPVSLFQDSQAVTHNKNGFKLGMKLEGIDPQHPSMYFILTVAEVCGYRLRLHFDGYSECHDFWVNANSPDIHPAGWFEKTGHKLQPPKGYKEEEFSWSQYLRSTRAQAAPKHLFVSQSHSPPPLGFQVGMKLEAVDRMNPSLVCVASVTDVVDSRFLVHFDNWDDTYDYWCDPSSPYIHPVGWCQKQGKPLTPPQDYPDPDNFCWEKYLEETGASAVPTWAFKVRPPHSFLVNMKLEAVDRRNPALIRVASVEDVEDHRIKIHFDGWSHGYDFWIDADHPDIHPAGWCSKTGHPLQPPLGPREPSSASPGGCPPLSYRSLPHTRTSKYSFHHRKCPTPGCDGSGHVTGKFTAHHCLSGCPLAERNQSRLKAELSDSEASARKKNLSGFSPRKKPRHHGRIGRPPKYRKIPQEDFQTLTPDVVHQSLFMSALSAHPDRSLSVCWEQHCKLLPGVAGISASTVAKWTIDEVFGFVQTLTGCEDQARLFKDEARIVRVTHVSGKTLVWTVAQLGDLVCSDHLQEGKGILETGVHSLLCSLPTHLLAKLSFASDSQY
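Read-out is AlphaScreen signal from streptavidin donor and nickel chelate acceptor beads (10 ug/mL final each) bridging L3MBTL1 (50 nM) and biotinylated K9-monomethylated H3(1-15) peptide (75 nM), after 30 min compound exposure at room temperature.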
Pol iota inh – inhibitors of human DNA polymerase iota | 390,000 tested, 1% active | Pol iota fluorescent replication assay, 10 min | AID 588590 | Potency, µM (series often up to 115 µM), without a hit: at the highest dose activity, negative = inhibition, usual class: inhibitors | Q9UNA4
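Fluorescent replication assay read twice, at 0 min and 10 min after adding 50 nM (final) substrate. Enzyme (10 nM) and compounds were first incubated 15 min at room temperature; enzyme-free buffer wells were negative controls.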
Pol kappa inh-1 – DNA polymerase kappa (human) inhibition | Q9UBT6 | Potency, µM (titrated, usually from 107 µM), for the others: top-dose activity, negative = inhibition, usual class: inhibitors | purified Pol kappa, fluorescent DNA synthesis assay, 10 min | 400,000 tested, 0.53% active; note: % is set by controls: 0 for no effect and ±100 for the full control effect
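Here, compound and 10 nM enzyme are combined for 15 min at room temperature; adding 50 nM substrate (final) starts DNA synthesis, tracked by fluorescence at 0 and 10 min against buffer-only wells.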
PGK validate – validation of Trypanosoma brucei phosphoglycerate kinase inhibitors | shares compounds with Pol kappa inh-1 | TbPGK coupled GAPDH assay, Kinase-Glo luminescence | Potency, µM (doses to about 57.5 µM), for the others: at the top dose activity change, negative = inhibition, most hits filed as inhibitors | 500 tested, 79% active; note: % is set by controls: 0 for no effect and ±100 for the full control effect; nearly all actives have a fitted effect of over 65% in size
Pol iota confirm – Inhibitors of human DNA polymerase iota, confirmation | shares compounds with Pol kappa inh-1 | Pol iota primer extension, TAMRA/BHQ fluorescence | Potency, µM, most hits filed as inhibitors | 1,500 tested, 77% active
Pol kappa inh-2 – confirmation of human DNA polymerase kappa inhibitors | shares compounds with Pol eta inh-1 | purified Pol-kappa, fluorescent strand-displacement substrate | Potency, µM, hits mostly inhibitors | 920 tested, 76% active
Pol eta inh-2 – confirmation of human DNA polymerase eta inhibitors; shares compounds with Pol eta inh-1; Pol eta primer extension, TAMRA/BHQ fluorescence, 10 min; Potency, µM, actives largely listed as inhibitors; 2,600 tested, 64% active; AID 720502
* marks the source's active call; other numbers are inactive results; ? = inconclusive; . = not tested or not shown; ! = not confirmed by another sample; [ ] = dose if it differs, or a comment. Calls come from the whole dose curve; as a rule, active = well fitted curve in the direction sought with a large enough effect; inconclusive = small, poorly fitted or top-dose-only effect, or another doubt; inactive = no such curve, though single readings can be large; an effect the other way counts as inactive or inconclusive. Potency is the fitted concentration of half-maximal effect.

SMILES	Pol beta inh	APEX1 inh	Pol eta inh-1	L3MBTL1 block	Pol iota inh	Pol kappa inh-1	PGK validate	others
O=C(O)c1cccc(N/N=C/c2ccc(F)c(F)c2)c1	-24%	-4%	-3%	16%	110%	-3%	.
COC(=O)/C(C#N)=C/c1ccc(-c2ccc(S(N)(=O)=O)cc2)o1	-19%	-4%	-5%	.	37%	-16%	.
CN1\C(=C/C=C/C=C/C=[N+](C)C)C(C)(C)c2ccccc21	16µM*	?	40µM*	?	18µM*	50µM*	.	Pol iota confirm=38*;Pol kappa inh-2=38*;Pol eta inh-2=34*
Cc1ccc(N2CCn3c2nc2c3c(=O)n(CCc3ccccc3)c(=O)n2C)cc1C	-7%	.	-17%	.	20%	3%	.
COc1ccccc1C(=O)COC(=O)c1cc([N+](=O)[O-])ccc1N1CCOCC1	.	-1%	-17%	-18%	4%	-2%	.
CCOc1ccc(CCNC(=O)c2ccc(-c3nc(CSc4ccc(C)cc4)c(C)o3)cc2)cc1	3%	.	-10%	.	25%	-4%	.
Cc1ccc(S(=O)(=O)OCC(=O)Nc2ccc(C(=O)O)c(O)c2)cc1	.	.	3.2µM*	.	20µM*	25µM*	.	Pol iota confirm=19*;Pol kappa inh-2=3.4*;Pol eta inh-2=19*
CN(C)[C@@H]1C(=O)C(C(N)=O)=C(O)[C@]2(O)C(=O)C3=C(O)c4c(O)ccc(Cl)c4[C@H](O)[C@H]3C[C@@H]12	.	.	.	.	.	-3%[12 µM]	.
O=C(CSc1ccc(-c2ccco2)nn1)N1CCCC1	30%	22%	-17%	.	8%	-12%	.
O=C(COc1ccc(/C=N/NC(=O)c2ccccc2O)cc1)Nc1ccccc1	18µM*	-1%	?	-21%	?	?	15µM*	Pol kappa inh-2=47*
CC1=C(C(=O)Nc2ccc(C)cc2C)C(c2ccc[nH]2)n2ncnc2N1 (stereo not drawn)	11%	.	-4%	.	?	-10%[60.1 µM]	.
Cc1n[nH]c(=S)n(NC(=O)/C=C/C(=O)Nn2c(=S)[nH]nc(C)c2=O)c1=O	20µM*	7.9µM*	8.9µM*	?	?	8.9µM*	21µM*	Pol iota confirm=21*;Pol kappa inh-2=9.5*;Pol eta inh-2=9.5*
O=C(O)c1cccc(-n2cccc2/C=C2/NC(=O)N(c3ccc(Cl)cc3)C2=O)c1	0.35µM*	2µM*	0.71µM*	0.79µM*	?	1.6µM*	0.26µM*	Pol iota confirm=0.75*;Pol eta inh-2=1.3*
COc1ccccc1NC(=O)Cn1c(O)c(N=NC(=O)c2ccccc2O)c2ccccc21	?	0%	50µM*	3%	?	?	.	Pol iota confirm=?;Pol kappa inh-2=?
CCOC(=O)C1=C(C)N=c2s/c(=C/c3ccc(OCC(=O)O)cc3)c(=O)n2C1c1ccc(OC)cc1OC (stereo not drawn)	-5%	?	28µM*	-7%	?	?	.	Pol iota confirm=34*;Pol kappa inh-2=30*;Pol eta inh-2=67*
O=C(O)C1=NN(c2cc(Cl)c(S(=O)(=O)O)cc2Cl)C(=O)C1	.	.	22µM*	.	1.6µM*	79µM*	9.2µM*	Pol kappa inh-2=15*;Pol eta inh-2=?
NS(=O)(=O)c1ccc(CCNC(=O)COC(=O)c2ccc([N+](=O)[O-])o2)cc1	.	-42%	?	?	35µM*	-36%	.	Pol iota confirm=84*;Pol eta inh-2=?
Cc1cc(C)cc(OCC(=O)NCC2(N3CCOCC3)CCCCC2)c1	-1%	.	5%	.	-11%	-1%	.
O=Cc1coc2ccc3ccccc3c2c1=O	?	5%	-8%	-9%	168%	-25%	?
CN[C@H](CC(C)C)C(=O)N[C@H]1C(=O)N[C@@H](CC(N)=O)C(=O)N[C@H]2C(=O)N[C@H]3C(=O)N[C@H](C(=O)N[C@@H](C(=O)O)c4cc(O)cc(O)c4-c4cc3ccc4O)[C@H](O)c3ccc(c(Cl)c3)Oc3cc2cc(c3O[C@@H]2O[C@H](CO)[C@@H](O)[C@H](O)[C@H]2O[C@H]2C[C@](C)(N)C(O)[C@H](C)O2)Oc2ccc(cc2Cl)[C@H]1O (stereo partly drawn)	.	19%[21 µM]	.	.	.	.	.
CC(=O)c1ccc(NC(=O)CSc2nnc3c(n2)[nH]c2ccccc23)cc1	8.9µM*	.	45µM*	.	-18%	3%	.	Pol iota confirm=?;Pol kappa inh-2=47*;Pol eta inh-2=?
S=c1[nH]nc(-c2ccncc2)n1/N=C/C=C/c1ccco1	20µM*	?	28µM*	18µM*	?	-89%	.	Pol iota confirm=42*;Pol kappa inh-2=30*;Pol eta inh-2=27*
CC1(c2ccc3c(c2)OCCO3)NC(=O)N(CC(=O)Nc2ccccc2)C1=O (stereo not drawn)	.	-1%	-23%	9%	-3%	4%	.
Cc1cnccn1	.	.	.	.	83%	1%	.
COc1ccc(OC)c(N/C=C/C(=O)c2ccccc2)c1	21%	-11%	1%	0%	0%	-11%	18µM*
SMILES	Pol beta inh	APEX1 inh	Pol eta inh-1	L3MBTL1 block	Pol iota inh	Pol kappa inh-1	PGK validate	others
COc1ccc2[nH]c3c(=O)n(Cc4ccc(C(=O)NCC5CCCO5)cc4)c(=S)[nH]c3c2c1 (stereo not drawn)	89µM*	-2%	18µM*	-2%	?	-32%	.	Pol iota confirm=?;Pol eta inh-2=76*
COC(CNC(=O)C1CCN(S(=O)(=O)c2ccc3nc4c(c(C(=O)O)c3c2)CC(C)CC4)CC1)OC (stereo not drawn)	-16%	-8%	14µM*	.	?	?	.	Pol iota confirm=21*;Pol eta inh-2=5.4*
COC(=O)c1c(C(=O)OC)c(-c2ccc(Cl)c(Cl)c2)n2c1CCC2	10%	-10%	-2%	-7%	22%	5%	.
COc1cccc2c1C(=O)c1c(O)c3c(c(O)c1C2=O)CC(O)(C(=O)CO)CC3OC1CC(N(C)C)C(O)C(C)O1 (stereo not drawn)	.	.	?	.	40µM*	?	.	Pol iota confirm=2.7*;Pol kappa inh-2=34*;Pol eta inh-2=27*
CCCCCCc1c(C)c2ccc(OCC(=O)N[C@@H](Cc3ccccc3)C(=O)O)cc2oc1=O	14%	0%	35µM*	.	0%	-6%	.	Pol iota confirm=84*;Pol eta inh-2=?
Cc1cccc(NC(=O)c2sc3nc(-c4cc5ccc(O)cc5oc4=O)[nH]c(=O)c3c2C)c1	?	.	?	.	41%	-3%	.	Pol eta inh-2=?
O=C(N=Nc1c(O)[nH]c2ccc([N+](=O)[O-])cc12)c1ccccc1[N+](=O)[O-]	-5%	1%	-7%	-13%	17%	-9%	.
CC1=Nc2cc(C(=O)NC3CCCC3)ccc2Sc2ccc(Br)cc21	21%	.	-12%	.	8%	-11%	.
Cn1ncc(S(=O)(=O)Cc2ccccc2)c(Br)c1=O	.	.	.	.	.	-10%[60.1 µM]	.
CCOc1ccc(/C=C2/SC(=S)N(C(C(=O)O)c3ccccc3)C2=O)cc1OCC (stereo not drawn)	-15%	3%	?	.	?	-2%	.
COc1ccccc1C(=O)COC(=O)c1cc(=O)[nH]c2ccccc12	.	23%	-4%	1%	36%	-4%	.
Cc1ccc2ccccc2[n+]1[O-]	.	.	.	.	-15%	-1%	.
CCc1nnc(NC(=O)CSc2sc3c(O)cc(=O)[nH]c3c2C#N)s1	0.56µM*	11%[12.4 µM]	3.5µM*	.	1.8µM*	8.9µM*	.	Pol iota confirm=42*;Pol kappa inh-2=17*;Pol eta inh-2=30*
CN(C)/C=C/C=C1C(=O)CCCC1=O	20µM*	?	10µM*	28µM*	1.1µM*	79µM*	.	Pol iota confirm=67*;Pol eta inh-2=38*
Cc1ccc(S(=O)(=O)NCc2ccc(C(=O)NCCc3ccc(S(N)(=O)=O)cc3)cc2)cc1	?	32%	?	.	32µM*	-13%	.	Pol iota confirm=?
O=C(N/N=C/C(Cl)=C/c1ccc([N+](=O)[O-])cc1)C(=O)Nc1ccc(C(=O)O)cc1	?	2%	?	9%	?	-20%	.
COc1ccc2c(=O)c3c(=O)n(Cc4ccco4)c(-c4ccco4)nc3oc2c1	?	?	35µM*	.	20µM*	71µM*	.	Pol iota confirm=67*;Pol eta inh-2=43*
